What all share (parameters): scale not given: direction of the effect not stated beside the values
Test [1] deals with Protein translocase subunit SecA (Escherichia coli (strain K12)) (UniProt P10408). The test can be described thus: Assay to Identify E. coli SecA ATPase Inhibitors. It is filed as functional. Conditions: 30 µM.
Test [2] addresses T1, Ubiquitin-activating enzyme e1, putative (Leishmania donovani (strain BPK282A1)) (UniProt E9BSI1).
T1 sequence (whole entry): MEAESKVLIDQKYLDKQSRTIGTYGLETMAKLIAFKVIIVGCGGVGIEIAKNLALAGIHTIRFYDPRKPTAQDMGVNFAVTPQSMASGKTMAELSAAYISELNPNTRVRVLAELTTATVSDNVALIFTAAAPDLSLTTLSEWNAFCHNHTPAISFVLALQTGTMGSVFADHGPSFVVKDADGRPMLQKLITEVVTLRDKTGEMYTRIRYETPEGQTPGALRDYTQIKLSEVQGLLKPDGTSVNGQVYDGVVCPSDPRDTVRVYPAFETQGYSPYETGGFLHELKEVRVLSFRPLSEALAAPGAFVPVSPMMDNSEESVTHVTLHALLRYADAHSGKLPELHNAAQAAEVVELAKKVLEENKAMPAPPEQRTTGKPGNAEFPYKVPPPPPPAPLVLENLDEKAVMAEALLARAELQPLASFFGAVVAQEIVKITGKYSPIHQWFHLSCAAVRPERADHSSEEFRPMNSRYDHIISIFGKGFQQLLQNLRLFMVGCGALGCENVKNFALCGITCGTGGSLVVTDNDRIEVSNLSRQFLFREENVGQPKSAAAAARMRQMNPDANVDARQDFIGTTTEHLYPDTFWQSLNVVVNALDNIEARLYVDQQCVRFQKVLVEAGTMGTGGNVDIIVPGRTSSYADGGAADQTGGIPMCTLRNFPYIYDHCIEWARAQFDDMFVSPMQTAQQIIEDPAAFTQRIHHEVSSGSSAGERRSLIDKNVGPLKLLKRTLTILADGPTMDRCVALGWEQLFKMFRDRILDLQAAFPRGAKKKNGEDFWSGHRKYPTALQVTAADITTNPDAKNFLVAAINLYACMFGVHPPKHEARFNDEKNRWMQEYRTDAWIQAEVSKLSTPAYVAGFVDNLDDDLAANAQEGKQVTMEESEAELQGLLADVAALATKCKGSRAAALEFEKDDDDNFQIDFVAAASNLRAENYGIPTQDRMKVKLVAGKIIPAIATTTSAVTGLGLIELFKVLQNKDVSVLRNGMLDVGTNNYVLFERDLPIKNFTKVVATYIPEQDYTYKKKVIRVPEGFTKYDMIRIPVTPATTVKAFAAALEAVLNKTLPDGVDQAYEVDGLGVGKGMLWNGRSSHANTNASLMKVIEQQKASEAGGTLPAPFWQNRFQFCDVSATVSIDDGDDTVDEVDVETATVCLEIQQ
The test can be described thus: Leishmania donovani Ubiquitin Activating Enzyme (LdE1). The test is classed as functional. Conditions: 30 µM.

Test [3] has as its target AMP-activated protein kinase, AMPK (Homo sapiens) (UniProt P54646+O43741+P54619+Q9UGJ0+Q9Y478+Q13131+Q9UGI9). The test can be described thus: AMP-dependent Kinase enzyme assay. An in vitro enzyme assay that detects ADP turnover that is directly proportional to AMPK activity. This uses naive AMPK that is activated during the assay with MK-8722. It is filed as functional. Conditions: 30 µM.

Test [4] deals with Sialic acid-binding Ig-like lectin 9 (Homo sapiens) (UniProt Q9Y336). The test can be described thus: Hs-Siglec9 ALPHAscreen SOP 20170721. Conditions: 10 µM.
Sequence of Sialic acid-binding Ig-like lectin 9 (Homo sapiens) (Q9Y336 whole entry): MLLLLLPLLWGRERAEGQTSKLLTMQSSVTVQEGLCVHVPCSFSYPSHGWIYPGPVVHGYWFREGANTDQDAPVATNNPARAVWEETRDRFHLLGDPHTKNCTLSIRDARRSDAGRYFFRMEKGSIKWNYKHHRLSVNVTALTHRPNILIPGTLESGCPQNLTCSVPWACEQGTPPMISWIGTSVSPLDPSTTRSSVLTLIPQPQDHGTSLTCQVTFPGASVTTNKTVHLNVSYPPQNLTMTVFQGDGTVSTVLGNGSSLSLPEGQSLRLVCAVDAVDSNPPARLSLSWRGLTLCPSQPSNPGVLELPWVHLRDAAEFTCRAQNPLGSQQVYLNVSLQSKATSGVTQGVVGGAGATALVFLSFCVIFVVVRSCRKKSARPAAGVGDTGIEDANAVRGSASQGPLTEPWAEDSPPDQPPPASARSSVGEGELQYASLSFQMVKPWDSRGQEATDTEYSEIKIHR
A further test concerns Trypanosoma cruzi. The test can be described thus: Trypanosoma cruzi phosphomannomutase and mannose-1-phosphate guanylyltransferase assay. It is filed as functional. Particulars: 10 µM.
The target in test [5] is T2, Arginase-2, mitochondrial (Homo sapiens) (UniProt P78540).
T2 sequence (whole entry): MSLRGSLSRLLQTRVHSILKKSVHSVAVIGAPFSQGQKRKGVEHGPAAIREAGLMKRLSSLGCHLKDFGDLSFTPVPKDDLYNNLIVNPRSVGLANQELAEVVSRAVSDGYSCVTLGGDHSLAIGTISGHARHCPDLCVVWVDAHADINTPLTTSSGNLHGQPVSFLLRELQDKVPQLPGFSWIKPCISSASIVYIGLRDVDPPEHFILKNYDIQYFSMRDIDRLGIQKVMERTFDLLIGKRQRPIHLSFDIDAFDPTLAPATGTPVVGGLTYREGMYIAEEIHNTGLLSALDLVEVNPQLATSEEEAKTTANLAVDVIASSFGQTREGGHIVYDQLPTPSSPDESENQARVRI
The test can be described thus: in vitro enzyme assay to detect the production of urea directly proportional to the activity of Arginase II. Note: in the data most compounds retested in dose-response had high values. It is filed as functional. Particulars: 33.3 µM.

The target in test [6] is T3, Proteasome subunit beta (Trypanosoma cruzi) (UniProt O96673).
T3 sequence (whole entry): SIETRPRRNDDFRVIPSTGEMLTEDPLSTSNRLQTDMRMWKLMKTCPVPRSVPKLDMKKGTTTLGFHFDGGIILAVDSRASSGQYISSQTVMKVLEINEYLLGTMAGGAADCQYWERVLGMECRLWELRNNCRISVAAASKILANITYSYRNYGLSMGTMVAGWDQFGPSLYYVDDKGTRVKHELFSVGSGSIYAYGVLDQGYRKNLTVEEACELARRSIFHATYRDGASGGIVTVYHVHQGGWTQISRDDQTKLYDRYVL
The experiment in a line: Trypanosoma cruzi proteasome chymotrypsin-like activity (TcProtChymo) assay. Note: in the data most compounds retested in dose-response had high values. The test is classed as functional. Particulars: 9.37 µM.

For a further test, the species on record is Homo sapiens. The test can be described thus: To identify inhibition of the IFN signalling (Jak-Stat) pathway via expression of an eGFP reporter gene under the control of an IFN-stimulated response element (ISRE) containing MxA promoter. It is filed as functional. Particulars: 30 µM.
Test [7] has as its target T4, Tyrosyl-tRNA synthetase, putative (Trypanosoma cruzi (strain CL Brener)) (UniProt Q4DSP6).
T4 sequence (whole entry): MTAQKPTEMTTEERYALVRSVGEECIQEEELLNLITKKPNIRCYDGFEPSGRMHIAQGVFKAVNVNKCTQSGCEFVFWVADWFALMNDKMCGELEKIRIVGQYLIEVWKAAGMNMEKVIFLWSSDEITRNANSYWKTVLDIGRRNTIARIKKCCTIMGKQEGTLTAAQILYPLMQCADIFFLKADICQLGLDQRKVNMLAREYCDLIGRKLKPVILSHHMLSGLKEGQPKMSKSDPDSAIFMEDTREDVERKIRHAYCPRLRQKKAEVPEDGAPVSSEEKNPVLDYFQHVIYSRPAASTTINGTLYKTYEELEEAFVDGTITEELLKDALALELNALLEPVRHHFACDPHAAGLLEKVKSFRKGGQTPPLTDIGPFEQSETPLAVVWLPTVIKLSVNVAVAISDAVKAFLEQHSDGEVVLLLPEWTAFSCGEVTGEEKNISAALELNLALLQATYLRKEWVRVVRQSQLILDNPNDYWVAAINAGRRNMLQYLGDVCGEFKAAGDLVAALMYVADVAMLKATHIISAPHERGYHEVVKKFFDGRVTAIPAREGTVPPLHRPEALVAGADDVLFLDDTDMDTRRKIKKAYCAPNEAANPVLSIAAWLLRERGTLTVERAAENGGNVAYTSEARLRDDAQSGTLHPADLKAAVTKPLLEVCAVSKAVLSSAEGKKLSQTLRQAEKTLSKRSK
The experiment in a line: Trypanosoma cruzi tyrosyl tRNA synthetase (TcYRS) _High Tyrosine SOP. Note: in the data most compounds retested in dose-response had high values. The test is classed as functional. Conditions: 30 µM.

In test [8] the target is T4, Tyrosyl-tRNA synthetase, putative (Trypanosoma cruzi (strain CL Brener)). The test can be described thus: Trypanosoma cruzi tyrosyl tRNA synthetase (TcYRS) SOP. Particulars: 30 µM. It is filed as functional.
The target in test [9] is Chromo domain-containing protein 1 (Saccharomyces cerevisiae (strain ATCC 204508 / S288c) (Baker's yeast)) (UniProt P32657). The experiment in a line: ScCHD-1 Enzyme Inhibition Assay. Note: in the data most compounds retested in dose-response had high values. It is filed as functional. Particulars: 30 µM.
Sequence of Chromo domain-containing protein 1 (Saccharomyces cerevisiae (strain ATCC 204508 / S288c) (Baker's yeast)) (P32657 whole entry, the tested form may be a part): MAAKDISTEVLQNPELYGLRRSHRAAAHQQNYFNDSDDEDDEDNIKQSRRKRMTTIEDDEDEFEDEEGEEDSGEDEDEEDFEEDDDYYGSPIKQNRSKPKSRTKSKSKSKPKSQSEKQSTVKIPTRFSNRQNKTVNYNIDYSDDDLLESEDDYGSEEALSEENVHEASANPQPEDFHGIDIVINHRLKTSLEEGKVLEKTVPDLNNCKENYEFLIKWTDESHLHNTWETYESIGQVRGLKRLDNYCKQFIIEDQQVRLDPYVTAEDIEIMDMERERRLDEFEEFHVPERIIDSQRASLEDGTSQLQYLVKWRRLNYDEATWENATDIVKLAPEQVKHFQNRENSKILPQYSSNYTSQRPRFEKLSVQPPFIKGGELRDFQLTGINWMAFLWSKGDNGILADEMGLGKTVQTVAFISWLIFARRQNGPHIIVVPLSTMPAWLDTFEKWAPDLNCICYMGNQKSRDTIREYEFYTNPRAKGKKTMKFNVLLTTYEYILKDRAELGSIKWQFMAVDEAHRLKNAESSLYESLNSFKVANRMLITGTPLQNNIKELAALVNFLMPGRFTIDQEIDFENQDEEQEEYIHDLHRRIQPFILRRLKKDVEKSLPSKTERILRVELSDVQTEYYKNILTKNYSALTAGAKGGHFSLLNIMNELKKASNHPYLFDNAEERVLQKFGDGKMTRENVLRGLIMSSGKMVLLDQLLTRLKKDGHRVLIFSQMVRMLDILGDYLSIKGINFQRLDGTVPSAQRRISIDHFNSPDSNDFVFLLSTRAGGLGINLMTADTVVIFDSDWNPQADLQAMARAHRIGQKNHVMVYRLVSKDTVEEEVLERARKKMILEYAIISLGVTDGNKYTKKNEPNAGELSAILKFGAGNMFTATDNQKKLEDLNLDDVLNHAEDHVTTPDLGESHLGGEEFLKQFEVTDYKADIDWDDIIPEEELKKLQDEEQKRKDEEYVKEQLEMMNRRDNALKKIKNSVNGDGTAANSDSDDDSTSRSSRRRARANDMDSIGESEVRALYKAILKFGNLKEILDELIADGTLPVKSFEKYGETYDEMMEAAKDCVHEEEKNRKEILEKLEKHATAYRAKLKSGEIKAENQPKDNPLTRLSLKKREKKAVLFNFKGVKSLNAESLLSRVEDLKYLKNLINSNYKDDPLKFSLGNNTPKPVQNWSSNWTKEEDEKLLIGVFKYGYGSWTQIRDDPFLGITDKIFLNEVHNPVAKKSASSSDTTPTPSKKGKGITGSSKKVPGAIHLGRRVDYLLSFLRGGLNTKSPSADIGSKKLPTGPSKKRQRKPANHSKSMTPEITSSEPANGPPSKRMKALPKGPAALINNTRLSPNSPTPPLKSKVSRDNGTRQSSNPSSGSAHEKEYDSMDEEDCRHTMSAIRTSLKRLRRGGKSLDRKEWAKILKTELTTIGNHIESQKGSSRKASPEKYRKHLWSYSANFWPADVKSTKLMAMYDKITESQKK

The structures appear in SMILES notation. For some assays here: Entries with a potency or affinity are not part of this list.

Sequence of Protein translocase subunit SecA (Escherichia coli (strain K12)) (P10408 whole entry): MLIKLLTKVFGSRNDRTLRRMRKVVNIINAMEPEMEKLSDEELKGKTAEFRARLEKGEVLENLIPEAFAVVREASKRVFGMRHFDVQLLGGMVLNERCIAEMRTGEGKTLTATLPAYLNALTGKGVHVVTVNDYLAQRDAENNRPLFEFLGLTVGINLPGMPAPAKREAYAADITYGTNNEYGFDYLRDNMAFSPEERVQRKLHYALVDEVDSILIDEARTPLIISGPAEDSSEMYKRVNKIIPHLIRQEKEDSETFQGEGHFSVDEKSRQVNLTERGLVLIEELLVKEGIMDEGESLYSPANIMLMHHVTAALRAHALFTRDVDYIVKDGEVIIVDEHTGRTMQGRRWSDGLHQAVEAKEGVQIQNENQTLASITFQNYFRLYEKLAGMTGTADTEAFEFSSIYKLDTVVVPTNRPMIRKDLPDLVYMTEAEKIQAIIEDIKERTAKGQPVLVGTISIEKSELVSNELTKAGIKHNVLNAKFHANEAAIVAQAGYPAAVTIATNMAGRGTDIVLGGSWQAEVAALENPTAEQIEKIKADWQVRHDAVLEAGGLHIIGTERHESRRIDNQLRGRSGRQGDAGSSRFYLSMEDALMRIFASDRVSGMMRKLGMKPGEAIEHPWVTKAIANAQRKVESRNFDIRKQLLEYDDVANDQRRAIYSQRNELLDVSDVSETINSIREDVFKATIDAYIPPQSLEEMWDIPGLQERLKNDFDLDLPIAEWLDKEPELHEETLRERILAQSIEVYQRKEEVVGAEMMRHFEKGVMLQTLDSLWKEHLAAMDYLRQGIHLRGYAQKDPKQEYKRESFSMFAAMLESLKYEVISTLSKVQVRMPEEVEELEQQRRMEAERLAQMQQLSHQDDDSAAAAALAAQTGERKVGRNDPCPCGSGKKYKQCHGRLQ

Consider `Cc1cccc(OCCC(=O)N(C)CCC#N)c1C`, for which the Percent Effect in test [1] was -4.33%; in test [2], 2.63%; in test [3] it was 12.1%; in test [4] it was 7.74%; in the test on Trypanosoma cruzi, -5.16%; in test [5], -5.92%. In addition, the Percent Effect in [6] is 23.1%; in the test filed under Homo sapiens it was 9.14%; in test [7] it was 4.25%; in test [8], 10.4%; in [9], -5.59%.
As for `CCCN1CCC(N(Cc2ncc(C)o2)C(C)=O)C1` (stereo not given), the Percent Effect in test [1] is -6.17%; in [2], 0%; in test [3], -14.9%; in test [4], 26.2%; in the test on Trypanosoma cruzi, 2.05%; in test [5] it was -0.744%. Also, the Percent Effect in test [6] was 22.6%; in the test listed under Homo sapiens, 1.11%; in test [7] it was 3.23%; in test [8], 1.24%; in test [9], -1.33%.
For the compound `O=C(O)C1(Cc2cccc(-c3ccc(F)c(F)c3)c2)CCOCC1`, the Percent Effect in test [1] is -3.39%; in test [2], 1.35%; in test [3] it was 13.4%; in [4], 4.42%; with Trypanosoma cruzi, -1.78%; in test [5], 1.16%. Also, the Percent Effect is 5.93% in test [6]; 28.6% in the test listed under Homo sapiens; -15.1% in test [7]; -11.7% in [8]; -15% in test [9].
On to `COc1cccc(S(=O)(=O)NC(=O)COc2c(C)cccc2C)c1`, for which the Percent Effect is -5.17% in test [1]; 7.79% in [2]; -10.1% in test [3]; -4.14% in [4]; -2.81% in the test on Trypanosoma cruzi; 2.13% in [5]. Further, the Percent Effect in [6] is 6.08%; in the test listed under Homo sapiens, 10.3%; in [7], 0%; in test [8], 12.2%; in [9] it was -4.1%.
Take `COc1ccc(NCc2nc(=O)n(CCC(C)C)[nH]2)cc1`: the Percent Effect is -3.47% in [1]; 10.5% in test [2]; 11.6% in test [3]; 5.94% in [4]; -0.0974% with Trypanosoma cruzi; -8.28% in test [5]. In addition, the Percent Effect was 8.92% in test [6]; -19% in the test filed under Homo sapiens; 4.25% in test [7]; 10.4% in [8]; -2.13% in test [9].
With `O=C(NCc1ccccc1CN1CCC(O)CC1)Nc1cccnc1`, the Percent Effect was -1.42% in test [1]; -5.41% in test [2]; -1.33% in test [3]; 2.18% in test [4]; 0.193% with Trypanosoma cruzi; 2.38% in test [5]. The Percent Effect in [6] is 8.79%; in the test filed under Homo sapiens it was -8.19%; in test [7], 1.59%; in [8], -2.44%; in test [9], -1.85%.
With `COc1ccsc1C(=O)N1CCCC(n2nc(C)nc2C)C1` (stereo not given), the Percent Effect in [1] was 0.303%; in [2] it was 0%; in test [3], -4.74%; in test [4], -3.48%; in the test with Trypanosoma cruzi, -6.89%; in [5], 2.66%. The Percent Effect in test [6] was -1.72%; in the test filed under Homo sapiens, 6.32%; in test [7], 6.4%; in test [8], 3.8%; in test [9], 1.65%.
Regarding `O=C(c1cnccn1)N1CCc2onc(CN3CCOCC3)c2C1`, the Percent Effect in test [1] was -1.8%; in [2] it was 0%; in test [3], 11.9%; in test [4], -11%; in the test on Trypanosoma cruzi, -6.75%; in test [5], 2.87%. Further, the Percent Effect in [6] is 11.8%; in the test filed under Homo sapiens, 13.9%; in test [7], 1.08%; in [8], 2.56%; in [9], -5.16%.
Regarding `COc1ccc(NC(=O)CNc2ccc(Br)cc2F)cc1`, the Percent Effect in test [1] is -3.43%; in test [2], 5.26%; in [3], 9.89%; in [4] it was 2.32%; in the test with Trypanosoma cruzi, -0.487%; in test [5], 0%. Further, the Percent Effect in test [6] is 17.7%; in the test filed under Homo sapiens, 39.2%; in [7], -14.9%; in [8] it was -13%; in test [9], -4.78%.
Turning to `CC(C)N(CC(N)=O)Cc1csc(Cc2ccccc2)n1`, the Percent Effect was -3.88% in test [1]; 12.7% in test [2]; 0.223% in [3]; -4.46% in test [4]; -6.7% in the test on Trypanosoma cruzi; 0% in test [5]. For the same compound, the Percent Effect in [6] was 5.82%; in the test filed under Homo sapiens, 41.7%; in test [7] it was -1.48%; in [8] it was 11.4%; in [9], -6.32%.

Values taken from ChEMBL document CHEMBL3988442, “University of Dundee, Small-Polar-MMV Screening Library” (2021).
